{"source": "PubChem BioAssay (NCATS)", "key": {"[1]": {"target": "Tyrosine-protein kinase Yes (Homo sapiens) (UniProt P07947)", "sequence (P07947 whole entry, looked up)": "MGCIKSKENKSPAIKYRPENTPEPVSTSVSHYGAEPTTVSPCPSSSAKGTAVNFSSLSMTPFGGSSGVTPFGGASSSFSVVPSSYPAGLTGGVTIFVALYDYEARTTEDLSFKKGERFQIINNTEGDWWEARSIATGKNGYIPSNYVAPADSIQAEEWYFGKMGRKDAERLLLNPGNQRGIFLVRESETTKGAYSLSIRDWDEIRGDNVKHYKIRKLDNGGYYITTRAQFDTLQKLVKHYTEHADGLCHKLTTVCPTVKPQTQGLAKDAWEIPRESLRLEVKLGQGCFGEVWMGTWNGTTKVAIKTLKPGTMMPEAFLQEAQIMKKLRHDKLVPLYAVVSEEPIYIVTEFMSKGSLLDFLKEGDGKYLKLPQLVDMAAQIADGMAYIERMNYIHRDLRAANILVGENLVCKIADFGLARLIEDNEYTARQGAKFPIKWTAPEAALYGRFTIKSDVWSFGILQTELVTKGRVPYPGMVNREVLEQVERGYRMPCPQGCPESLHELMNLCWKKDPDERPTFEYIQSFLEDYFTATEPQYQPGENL", "test": "qHTS for small molecule inhibitors of Yes1 kinase: Primary Screen (AID 686947); note: nearly all actives have a fitted effect of over 60% in size; note: potency is the fitted concentration of half-maximal effect", "outline": "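Yes1 (4 nM) preincubated 20 min with compound, then 60 min room-temperature reaction with 0.1 mM ATP and 0.3 mg/mL poly(E4Y) in pH 7.5 Tris, 10 mM MgCl2. ADP measured by ADP-Glo luminescence, normalised to enzyme/no-enzyme controls.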"}, "[2]": {"test": "qHTS for small molecule inhibitors of Yes1 kinase: Counter Assay (AID 686950);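 note: no kinase present so only ADP-Glo detection of a fixed ADP amount is tested; luminescence from ADP-Glo reporting ADP in a fixed ATP and ADP mixture; 0% = DMSO wells with ATP plus ADP and -100% = ATP-only wells without ADP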", "outline": "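Enzyme-free detection counter-screen: compounds preincubated 20 min in buffer, then 0.08 mM ATP plus 0.02 mM ADP added for 60 min at room temperature; ADP-Glo luminescence. Buffer 50 mM Tris pH 7.5, 10 mM MgCl2, 150 mM NaCl; normalized to ATP+ADP and ATP-only controls.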"}, "[3]": {"target": "RecQ-like DNA helicase BLM (Homo sapiens) (UniProt P54132)", "sequence (P54132 whole entry, looked up)": "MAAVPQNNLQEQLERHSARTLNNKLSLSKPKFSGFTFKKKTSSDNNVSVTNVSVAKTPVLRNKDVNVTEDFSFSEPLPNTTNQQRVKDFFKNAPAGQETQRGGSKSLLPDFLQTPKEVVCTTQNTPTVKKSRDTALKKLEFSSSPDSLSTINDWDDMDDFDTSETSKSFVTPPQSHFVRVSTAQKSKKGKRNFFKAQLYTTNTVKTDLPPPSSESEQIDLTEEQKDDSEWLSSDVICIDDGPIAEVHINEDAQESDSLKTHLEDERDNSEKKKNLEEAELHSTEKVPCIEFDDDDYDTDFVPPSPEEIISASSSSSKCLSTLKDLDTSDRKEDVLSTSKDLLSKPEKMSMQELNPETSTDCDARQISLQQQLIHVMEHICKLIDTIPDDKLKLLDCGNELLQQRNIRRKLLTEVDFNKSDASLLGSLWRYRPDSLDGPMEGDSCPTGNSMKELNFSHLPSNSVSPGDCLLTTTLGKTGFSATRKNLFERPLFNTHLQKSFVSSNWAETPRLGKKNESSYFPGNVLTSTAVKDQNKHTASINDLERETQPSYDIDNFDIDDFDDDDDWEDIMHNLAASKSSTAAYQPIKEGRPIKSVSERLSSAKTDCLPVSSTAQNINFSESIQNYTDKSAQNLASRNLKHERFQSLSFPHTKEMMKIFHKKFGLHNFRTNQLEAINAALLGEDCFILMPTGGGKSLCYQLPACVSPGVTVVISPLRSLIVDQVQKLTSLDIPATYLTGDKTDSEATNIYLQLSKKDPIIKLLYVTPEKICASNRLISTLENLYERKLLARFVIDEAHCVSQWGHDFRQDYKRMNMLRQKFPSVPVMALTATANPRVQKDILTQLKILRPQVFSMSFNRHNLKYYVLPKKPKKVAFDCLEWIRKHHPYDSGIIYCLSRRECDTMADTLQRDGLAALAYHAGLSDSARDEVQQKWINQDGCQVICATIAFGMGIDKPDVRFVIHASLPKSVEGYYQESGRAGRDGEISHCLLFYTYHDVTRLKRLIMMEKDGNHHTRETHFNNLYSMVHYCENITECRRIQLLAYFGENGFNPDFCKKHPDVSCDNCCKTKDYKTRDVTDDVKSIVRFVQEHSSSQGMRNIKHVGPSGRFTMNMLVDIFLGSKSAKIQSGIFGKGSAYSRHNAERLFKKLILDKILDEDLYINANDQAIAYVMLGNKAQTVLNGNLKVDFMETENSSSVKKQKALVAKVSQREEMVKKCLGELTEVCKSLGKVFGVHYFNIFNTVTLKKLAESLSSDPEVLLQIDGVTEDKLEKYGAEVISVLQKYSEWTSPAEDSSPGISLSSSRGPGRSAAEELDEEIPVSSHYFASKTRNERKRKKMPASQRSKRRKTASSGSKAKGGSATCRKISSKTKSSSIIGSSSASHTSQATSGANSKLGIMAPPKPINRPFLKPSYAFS", "test": "qHTS for Inhibitors of WRN Helicase: BLM Helicase Counterscreen for WRN Inhibitors (AID 720503); note: potency is the fitted concentration of half-maximal effect; nearly all actives have a fitted effect of over 60% in size", "outline": "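BLM (1 nM) was preincubated with compounds for 15 min at room temperature in Tris-HCl pH 8.0, 50 mM NaCl, 2 mM MgCl2 buffer. Unwinding started with 100 nM DNA and 2 mM ATP (final); red fluorescence was read twice, 15 min apart.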"}, "[4]": {"target": "Phosphoglycerate kinase, glycosomal (Trypanosoma brucei brucei) (UniProt P07378)", "sequence (P07378 whole entry, looked up)": "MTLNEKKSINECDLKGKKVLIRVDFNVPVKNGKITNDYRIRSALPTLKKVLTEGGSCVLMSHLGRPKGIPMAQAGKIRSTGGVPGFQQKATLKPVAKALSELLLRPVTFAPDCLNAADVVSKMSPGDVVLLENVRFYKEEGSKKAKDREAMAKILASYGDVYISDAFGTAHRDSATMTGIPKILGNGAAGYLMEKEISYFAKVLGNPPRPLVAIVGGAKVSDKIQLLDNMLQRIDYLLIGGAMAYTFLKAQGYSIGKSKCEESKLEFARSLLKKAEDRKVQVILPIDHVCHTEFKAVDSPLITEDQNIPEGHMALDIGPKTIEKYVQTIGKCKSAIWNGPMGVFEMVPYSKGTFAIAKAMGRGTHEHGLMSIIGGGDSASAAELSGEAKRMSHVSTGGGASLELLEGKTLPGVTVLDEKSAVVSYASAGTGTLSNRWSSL", "test": "qHTS for inhibitors of Phosphogylcerate Kinase: Hit Validation Screen (AID 686980); note: potency is the fitted concentration of half-maximal effect; nearly all actives have a fitted effect of over 65% in size", "details": "TbPGK coupled GAPDH assay, Kinase-Glo luminescence", "outline": "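Luminescent ATP detection (Kinase-Glo Plus) follows a 60-minute room-temperature incubation, with wells lacking PGK as controls. Buffer: 100 mM TEA (pH 7.6), 5 mM MgCl2, 0.01% Tween-20. Coupling enzyme GAPDH (100 nM final) supplies unstable 1,3-BPG in-well.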"}, "[5]": {"test": "qHTS profiling for inhibitors of Plasmodium falciparum (3D7) proliferation (AID 743322);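 note: infected erythrocytes exposed to compound for 72 h before lysis; 100% = DMSO vehicle wells and 0% = 0.29 µM artemisinin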", "details": "P. falciparum 3D7 proliferation; at 28.7 µM (top of the series)", "outline": "(§1)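 Erythrocytes infected with P. falciparum (0.3% parasitemia, 2.5% hematocrit) incubated with compounds 72 h at 37 C, 5% CO2. Lysis with saponin/Triton buffer containing SYBR Green I, overnight at room temperature in the dark; DNA fluorescence (485/535 nm) normalised to 0.29 uM artemisinin and DMSO.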"}, "[6]": {"test": "qHTS profiling for inhibitors of Plasmodium falciparum (DD2) proliferation (AID 743323; call rule not given here)", "details": "lower = more inhibition; at 28.7 µM (top of the series)", "outline": "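SYBR Green fluorescence (ex 485, em 535 nm) of lysed cultures gives parasite DNA content; wells normalized to artemisinin (0.29 uM) and DMSO controls. Infected red cells: 0.3% parasitemia, 2.5% hematocrit, 72 h, 37 C.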"}, "[7]": {"test": "qHTS profiling for inhibitors of Plasmodium falciparum (HB3) proliferation (AID 743324)", "details": "Plasmodium falciparum HB3 blood-stage proliferation; at 28.7 µM (top of the series)", "outline": "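P. falciparum HB3 grown in erythrocytes (0.3% parasitemia, 2.5% hematocrit final) with compound for 72 h at 37 C, 5% CO2. Parasite DNA detected by SYBR Green after saponin/triton lysis overnight; normalized to 0.29 uM artemisinin and DMSO.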"}, "[8]": {"test": "qHTS profiling of the MIPE4 collection as inhibitors of Plasmodium falciparum (3D7) proliferation (AID 743344; call rule not given here)", "details": "P. falciparum 3D7 in erythrocytes, SYBR Green DNA fluorescence, 72 h; at 28.5 µM (top of the series)", "outline": "as §1"}, "[9]": {"test": "qHTS profiling of the MIPE4 collection as inhibitors of Plasmodium falciparum (DD2) proliferation (AID 743345; call rule not given here)", "details": "P. falciparum Dd2 in erythrocytes, SYBR Green DNA, 72 h; at 28.5 µM (top of the series)", "outline": "as §1"}, "[10]": {"test": "qHTS profiling of the MIPE4 collection as inhibitors of Plasmodium falciparum (DD2) proliferation (Rep 2) (AID 743346; call rule not given here)", "details": "P. falciparum Dd2 in erythrocytes, SYBR Green DNA, 72 h; at 28.5 µM (top of the series)", "outline": "as §1"}, "[11]": {"test": "qHTS profiling of the MIPE4 collection as inhibitors of Plasmodium falciparum (HB3) proliferation (AID 743347; call rule not given here)", "details": "P. falciparum HB3 in erythrocytes, SYBR Green DNA, 72 h; at 28.5 µM (top of the series)", "outline": "as §1"}}, "note": "Results filed as inconclusive are left out. Some of the results follow. Calls of active or inactive are those of the source. Unless noted, calls come from the whole dose curve; as a rule, active = well fitted curve in the direction sought with a large enough effect; inconclusive = small, poorly fitted or top-dose-only effect, or another doubt; inactive = no such curve, though single readings can be large; an effect the other way counts as inactive or inconclusive.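 Throughout, for growth, % of control: plate controls were DMSO vehicle wells for no effect and artemisinin wells for full effect.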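 Throughout, for parasite growth, % of DMSO control: scaled between DMSO vehicle wells and 0.29 µM artemisinin as full inhibition.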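 Throughout, for remaining proliferation (% of control), lower = more inhibition: 100% = DMSO vehicle wells and 0% = artemisinin-treated control wells.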", "data": [{"compound": "COc1cccc(-n2cnc3c(NN=Cc4ccncc4)ncnc32)c1", "values": [{"measurement": "Potency", "setting": "[1]", "result": "0.582 µM (active)"}, {"measurement": "outcome", "setting": "[2]", "result": "inactive"}]}, {"compound": "c1ccc(-c2[nH]ncc2-c2ccnc(-c3ccc(OCCN4CCOCC4)cc3)c2)nc1", "values": [{"measurement": "Potency", "setting": "[1]", "result": "7.33 µM (active)"}, {"measurement": "outcome", "setting": "[2]", "result": "inactive"}]}, {"compound": "NS(=O)(=O)c1ccc(Nc2cc(-c3cccc(O)c3)[nH]n2)cc1", "values": [{"measurement": "Potency", "setting": "[1]", "result": "23.2 µM (active)"}, {"measurement": "outcome", "setting": "[2]", "result": "inactive"}]}, {"compound": "CCN(CC)Cc1ccc(Nc2nccc(-c3cnn4ncccc34)n2)cc1", "values": [{"measurement": "Potency", "setting": "[1]", "result": "7.33 µM (active)"}, {"measurement": "outcome", "setting": "[2]", "result": "inactive"}]}, {"compound": "FC(F)(F)CNc1nccc(-c2cnn3ncccc23)n1", "values": [{"measurement": "Potency", "setting": "[1]", "result": "inactive"}, {"measurement": "outcome", "setting": "[2]", "result": "inactive"}]}, {"compound": "CC(C)COC(=O)c1ccc2[nH]c(O)c(C=Nc3ccc(S(N)(=O)=O)cc3)c2c1", "values": [{"measurement": "Potency", "setting": "[1]", "result": "9.23 µM (active)"}, {"measurement": "outcome", "setting": "[2]", "result": "inactive"}]}, {"compound": "NC(=O)c1cccc(Nc2nccc(Nc3cccc(F)c3)n2)c1", "values": [{"measurement": "Potency", "setting": "[1]", "result": "1.16 µM (active)"}, {"measurement": "outcome", "setting": "[2]", "result": "inactive"}]}, {"compound": "FC(F)(F)c1ccc(-c2nn3ncccc3c2-c2ccnc(Nc3ccc4c(c3)OCCO4)n2)cc1", "values": [{"measurement": "Potency", "setting": "[1]", "result": "2.6 µM (active)"}, {"measurement": "outcome", "setting": "[2]", "result": "inactive"}]}, {"compound": "COc1ccc(Cl)cc1NC(=O)CCS(=O)(=O)c1ccc(Br)cc1", "values": [{"measurement": "Potency", "setting": "[3]", "result": "4.82 µM (active)"}]}, {"compound": "Cc1c(CC(=O)N2CCN(C(=O)C3COc4ccccc4O3)CC2)c(=O)oc2c(O)c(O)ccc12", "note": "(stereo not given)", "values": [{"measurement": "Potency", "setting": "[3]", "result": "1.52 µM (active)"}]}, {"compound": "Cc1ccc(-c2nc(SCc3ccc(Br)cc3)n3[nH]c(=O)cc3n2)cc1", "values": [{"measurement": "Potency", "setting": "[4]", "result": "9.19 µM (active)"}]}, {"compound": "CCOc1ccc(F)cc1C1(O)C(N)=Nc2ccc(Cl)cc21", "note": "(stereo not given)", "values": [{"measurement": "remaining parasite growth % (stronger effect = lower value)", "setting": "[5]", "result": 0.18, "unit": "%"}, {"measurement": "activity, percent of control", "setting": "[6]", "result": 0.185, "unit": "%"}, {"measurement": "remaining proliferation (% of control), lower = more inhibition", "setting": "[7]", "result": 1.54, "unit": "%"}, {"measurement": "parasite growth, % of DMSO control", "setting": "[8]", "result": 5.08, "unit": "%"}, {"measurement": "parasite growth remaining, % of DMSO control (lower = more inhibition)", "setting": "[9]", "result": 6.08, "unit": "%"}, {"measurement": "parasite growth, % of control (lower = inhibition)", "setting": "[10]", "result": 8.34, "unit": "%"}, {"measurement": "growth, % of control", "setting": "[11]", "result": 5.81, "unit": "%"}]}, {"compound": "CCOc1ccccc1C(=O)NCc1ccco1", "values": [{"measurement": "Potency", "setting": "[3]", "result": "19.2 µM (active)"}]}, {"compound": "C[C@@H]1Cc2c([nH]c3cc(Cl)c(F)cc23)[C@]2(N1)C(=O)Nc1ccc(Cl)cc12", "values": [{"measurement": "remaining parasite growth % (stronger effect = lower value)", "setting": "[5]", "result": -0.966, "unit": "%"}, {"measurement": "activity, percent of control", "setting": "[6]", "result": 0.0887, "unit": "%"}, {"measurement": "remaining proliferation (% of control), lower = more inhibition", "setting": "[7]", "result": -0.181, "unit": "%"}]}]}
